Abs 340nm – compound light absorbance at 340 nm, profiling panel, artefact control, biochemical, MLSMR library, data from PS, PMK, MK assays. compound absorbance at 340 nm, fold over control. fold change at 10 µM. 65,000 tested, under 10 active;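 active = at 10 µM dose, initial 340 nm absorbance at least 2 fold that of control wells; inactive = change under 2 fold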;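 note: initial absorbance extrapolated from kinetic A340 decline of NADH oxidation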
DPM-DC inhibit – S. pneumoniae DPM-DC inhibitors, primary screen, biochemical, PK/LDH-coupled NADH fluorescence | diphosphomevalonate decarboxylase (Streptococcus pneumoniae D39) | purified DPM-DC | calls only at 10 µM | 65,000 tested, 0.49% active;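 active = the 320 compounds with the highest percent inhibition in the single-dose primary screen, excluding strongly autofluorescent ones, cut at about 32% in these data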;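 note: kinetic rate of NADH fluorescence loss reporting ADP formed by the decarboxylase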
NADH coupling – inhibitors of PK/LDH coupling enzymes, profiling panel, artefact control, biochemical, MLSMR library | 65,000 tested, 0.02% active | AID 774, 2007 | coupled PK/LDH NADH assays, four targets | IC50, µM (titrated, usually from 10 µM), for the others: top-dose inhibition;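 active = single-dose screening hits from any of four coupled enzyme assays that gave an IC50 when retested across doses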;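 note: the DPM-DC format reads NADH fluorescence rather than 340 nm absorbance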
Spn MK inh – S. pneumoniae MK inhibitors, primary screen, biochemical, PK/LDH-coupled NADH absorbance; purified MK, PK/LDH-coupled NADH absorbance 340 nm; 65,000 tested, 0.48% active; inhibition, % at 10 µM; mevalonate kinase [Streptococcus pneumoniae D39];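 active = ranked among the strongest by inhibition in the single 10 µM screen, a fixed top-ranked set picked for dose follow-up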
PMK inhibit – S. pneumoniae PMK inhibitors, primary screen, biochemical, mevalonate pathway, pilot trial included; phosphomevalonate kinase (Streptococcus pneumoniae D39); purified PMK, PK/LDH-coupled NADH absorbance 340 nm; inhibition, % at 10 µM; 65,000 tested, 0.49% active; AID 539, 2006;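 active = top-ranked compounds by inhibition in the single 10 µM screen, taking a fixed number of the strongest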;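 note: 0% = full reaction with DMSO carrier and 100% = background rate without enzyme reaction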
Autofluor 339 – intrinsic fluorescence of library compounds, ex339/em460 – biochemical, MLSMR library, data from DPM-DC assay, artefact control, profiling panel | compound autofluorescence, ex339/em460 nm, NADH buffer; hits give high values; 1 = no-compound wells, NADH background | fluorescence fold increase at 10 µM | 65,000 tested, 5.5% active | AID 709, 2007;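 active = at 10 µM, mean starting fluorescence two-fold or more over control wells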;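 note: signal is the first read of a kinetic run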
* = called active by the depositor. An excerpt weighted towards active compounds, which were near 6.8% of everything screened.

`O=c1nc(-c2ccccc2)cc(-c2ccccc2)[nH]1` gave Abs 340nm 1.1, NADH coupling 3%, Spn MK inh 0, PMK inhibit 5 and Autofluor 339 2.2*.
Cc1cc(C)n2cc(CSc3nnnn3-c3ccccc3C)nc2n1 was read as Abs 340nm 1, DPM-DC inhibit inactive, NADH coupling 7%, Spn MK inh 4, PMK inhibit 17 and Autofluor 339 2.1*.
For CCOCC(=O)Nc1c(C(=O)Nc2ccc(OC)cc2OC)oc2ccccc12 the results were Abs 340nm 1, NADH coupling 3%, Spn MK inh 6, PMK inhibit 11 and Autofluor 339 2.4*.
Screening CN(C)CCCN1C(=O)C(=O)/C(=C(/O)c2ccc3c(c2)OCO3)C1c1cccnc1 (configuration not stated) returned Abs 340nm 1.1, DPM-DC inhibit inactive, NADH coupling 14%, Spn MK inh 22, PMK inhibit 19 and Autofluor 339 1.2.
N=c1c(C(=O)NCc2ccc(F)cc2)cc2c(=O)n3ccccc3nc2n1Cc1ccco1 was read as Abs 340nm 1.1, DPM-DC inhibit inactive, NADH coupling 7%, Spn MK inh 0, PMK inhibit 7 and Autofluor 339 2.7*.
For COc1ccccc1NC(=O)C1CCN(c2ncccn2)CC1 the results were Abs 340nm 1, DPM-DC inhibit inactive, NADH coupling 9%, Spn MK inh 4, PMK inhibit 15 and Autofluor 339 1.3.
`CCOC(=O)N1CCN(c2ncnc3c2oc2nc(CC(C)C)c4c(c23)CCC4)CC1` gave Abs 340nm 1, DPM-DC inhibit inactive, NADH coupling 3%, Spn MK inh 0, PMK inhibit 0 and Autofluor 339 1.8.
CCOc1ccccc1NC(=O)c1nc[nH]c1C(=O)Nc1ccccc1OCC was read as Abs 340nm 1.1, NADH coupling 10%, Spn MK inh 5, PMK inhibit 15 and Autofluor 339 5.2*.
For CCOC(=O)c1[nH]c2cc3c(cc2c1NC(=O)CN1CC(C)CC(C)C1)OCO3 (configuration not stated) the results were Abs 340nm 1.1, NADH coupling 4%, Spn MK inh 4, PMK inhibit 4 and Autofluor 339 2.4*.
For Cc1[nH]c2ccccc2c1Cc1nnc(SCC(N)=O)o1 the results were Abs 340nm 1.1, DPM-DC inhibit inactive, NADH coupling 0%, Spn MK inh 0, PMK inhibit 0 and Autofluor 339 1.1.
For CC(C)(C)OC(=O)NCCC(=O)Oc1ccc2ccc(=O)oc2c1 the results were Abs 340nm 1, NADH coupling 8%, Spn MK inh 6, PMK inhibit 9 and Autofluor 339 2.3*.
Screening CCOC(=O)C1CCCN(C(=O)C2CCCN(S(C)(=O)=O)C2)C1 (configuration not stated) returned Abs 340nm 0.99, DPM-DC inhibit inactive, NADH coupling 9%, Spn MK inh 1, PMK inhibit 26* and Autofluor 339 1.1.
Screening Cc1nc2[nH]c(=O)c3c(n2n1)NC1=C(C(=O)CC(C)(C)C1)C3c1ccccc1 (configuration not stated) returned Abs 340nm 1.1, NADH coupling 0%, Spn MK inh 0, PMK inhibit 0 and Autofluor 339 4*.
`COc1ccccc1NC(=O)C1=C(C)NC2=C(C(=O)CCC2)C1c1ccc2c(c1)OCO2` (configuration not stated) gave Abs 340nm 1.1, DPM-DC inhibit active, NADH coupling 13%, Spn MK inh 0, PMK inhibit 7 and Autofluor 339 2.5*.
`COc1ccccc1CNc1ncnc2nc[nH]c12` gave Abs 340nm 1, DPM-DC inhibit active, NADH coupling 23%, Spn MK inh 12, PMK inhibit 6 and Autofluor 339 1.2.
Screening CCCCc1cc(=O)oc2cc(OCc3nn[nH]n3)c(Cl)cc12 returned Abs 340nm 1.1, DPM-DC inhibit inactive, NADH coupling 7%, Spn MK inh 3, PMK inhibit 12 and Autofluor 339 2.5*.
CCc1cc(=O)oc2cc(OCc3nn[nH]n3)ccc12 was read as Abs 340nm 1.1, DPM-DC inhibit inactive, NADH coupling 11%, Spn MK inh 6, PMK inhibit 11 and Autofluor 339 3*.
`CCN(CC)c1ccc(C2C(C(=O)OCCOC(C)C)=C(C)NC3=C2C(=O)CCC3)cc1` (configuration not stated) gave Abs 340nm 1.1, DPM-DC inhibit inactive, NADH coupling 4%, Spn MK inh 0, PMK inhibit 0 and Autofluor 339 1.4.
Screening CCOCCCn1c(=N)c(C(=O)Nc2cc(C)on2)cc2c(=O)n3ccccc3nc21 returned Abs 340nm 1, NADH coupling 1%, Spn MK inh 1, PMK inhibit 0 and Autofluor 339 2.1*.
Screening CCOc1ccccc1N(CC(=O)NC1CCCCC1)S(C)(=O)=O returned Abs 340nm 1, DPM-DC inhibit inactive, NADH coupling 2%, Spn MK inh 7, PMK inhibit 0 and Autofluor 339 1.2.
Screening O=c1[nH]c2ccccc2nc1Cc1ccccc1 returned Abs 340nm 1, DPM-DC inhibit inactive, NADH coupling 12%, Spn MK inh 13, PMK inhibit 1 and Autofluor 339 1.6.
NC(=O)C1CCCN(S(=O)(=O)c2ccc(Br)cc2)C1 (configuration not stated) was read as Abs 340nm 1, DPM-DC inhibit inactive, NADH coupling 2%, Spn MK inh 4, PMK inhibit 0 and Autofluor 339 1.1.
For C=CCn1c(SCc2ccccc2C#N)nnc1-c1ccccc1O the results were Abs 340nm 1, DPM-DC inhibit inactive, NADH coupling 4%, Spn MK inh 9, PMK inhibit 3 and Autofluor 339 1.1.
Cc1ccc(-c2cc(-c3ccccc3Cl)c(C#N)c(N)n2)o1 was read as Abs 340nm 1.1, NADH coupling 8%, Spn MK inh 15, PMK inhibit 0 and Autofluor 339 2.3*.
`O=C1OCCC1Sc1nnc(-c2ccc(Br)cc2)o1` (configuration not stated) gave Abs 340nm 1.1, DPM-DC inhibit inactive, NADH coupling 3%, Spn MK inh 5, PMK inhibit 3 and Autofluor 339 1.1.
Screening CC(=O)C(Sc1nc(-c2ccco2)nc2c1c(=O)n(C)c(=O)n2C)C(=O)N(C)C (configuration not stated) returned Abs 340nm 1.1, DPM-DC inhibit inactive, NADH coupling 9%, Spn MK inh 3, PMK inhibit 14 and Autofluor 339 2.2*.
O=C(CSc1ccc2nnc(-c3ccc(F)cc3)n2n1)NCC1CCCO1 (configuration not stated) was read as Abs 340nm 1, DPM-DC inhibit inactive, NADH coupling 11%, Spn MK inh 4, PMK inhibit 14 and Autofluor 339 2.3*.
